Test results reported in article PMC5540273 (PLoS ONE, 2017).

How the values were obtained:
Conditions in all cases: concentration: 1 μM, replicates: in singlicate; n = 1
LCK = system: LCK
LIMK1 = system: LIMK1
LIMK2 = system: LIMK2
LKB1 = system: T1, LKB1
T1 construct: gene STK11

LOK = system: T2, LOK
T2 construct: gene STK10

LRRK2 = system: LRRK2
LTK = system: LTK
LYN = system: LYN
LZK = system: T3, LZK
T3 construct: gene MAP3K13

MAK = system: MAK
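Also: KINOMEscan kinase panel screen.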

SMILES	%Inh (LCK) [%]	%Inh (LIMK1) [%]	%Inh (LIMK2) [%]	%Inh (LKB1) [%]	%Inh (LOK) [%]	%Inh (LRRK2) [%]	%Inh (LTK) [%]	%Inh (LYN) [%]	%Inh (LZK) [%]	%Inh (MAK) [%]
COc1cccc(NC(=O)NCCNc2ccnc(Nc3ccc(F)cc3)n2)c1 [GSK1379879]	6	0	18	6	0	0	0	0	11	56
COc1cccc(-c2nc(-c3ccccc3)[nH]c2-c2ccncc2)c1 [SB-610250]	16	20	0	4	0	14	0	0	0	47
Cc1cccc(Nc2nc(N[C@H]3CCCC[C@H]3N)ncc2C(N)=O)c1.Cl [GSK986310]	47	15	18	0	0	21	52	34	0	27
CS(=O)(=O)c1cccc(CNc2nc(Nc3ccc4c(c3)CCC(=O)N4)ncc2C(F)(F)F)c1	0	0	0	34	0	16	0	16	0	0
Cc1ccc(NC(=O)c2ccc(Cl)c(Cl)c2)cc1-c1ccc(C(=O)Nc2ccncc2)cc1 [GSK1398460]	91.9	19	0	0	0	0	11	83	0	100
Cc1cccc(Nc2nc(NCCN)ncc2C(N)=O)c1 [GSK1292139]	15	0	0	24	0	0	26	3	0	15
Cc1cc(-c2ccnc(Nc3cccc(C#N)c3)n2)cc(C)c1O [GSK1440913]	18	14	42	86	17	0	0	20	0	36
CN(c1ccc(F)c(NC(=O)c2cccc(OC(C)(C)C#N)c2Cl)c1)c1ccc2nc(NC(=O)C3CC3)sc2n1	97.9	0	0	11	95.4	9	0	93.1	46	0
COc1cc(Nc2ccnc3cc(-c4ccncc4)ccc23)cc(OC)c1OC.Cl [GW494610]	98.6	0	0	0	96.9	27	24	67	31	20
